# According to PubChem BioAssay (Tox21):
# Unmarked numbers belong to inactive results. Inconclusive results are not listed. Where a call stands in place of a potency, no number is given. The source made the active and inactive calls. Unless noted, the call rests on the fitted dose curve; in most records, active means well fitted curve in the direction sought with a large enough effect in the repeat runs; inconclusive means weak or mixed curves; inactive means no such curve, though single readings can be large; an effect the other way counts as inactive or inconclusive.
# How the values were obtained:
# [1] = A CellTox Green Cytotoxicity Assay to monitor cytotoxicity in HepG2 cells - 8 hour (AID 1224890); further: nearly all actives have a fitted effect of over 45% in size
# How it was run: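 Measurements at 0, 8, 16, 24, 32 and 40 h of treatment captured CellTox Green fluorescence in HepG2 cells that had been co-plated with reagent and preincubated 5 h at 37 C/5% CO2.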
# [2] = qHTS assay to identify small molecule antagonists of the estrogen receptor alpha (ER-alpha) signaling pathway using the BG1 cell line in the presence of 0.1 nM 17-beta-estradiol - cell viability counter screen (AID 1259241); further: nearly all actives have a fitted effect of over 40% in size
# How it was run: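 Viability in VM7Luc4E2 cells after 22 hr compound exposure under 0.1 nM 17beta-estradiol stimulation, by CellTiter-Fluor.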
# [3] = qHTS assay to identify small molecule antagonists of the androgen receptor (AR) signaling pathway using the MDA cell line in the presence of 0.5 nM R1881 - cell viability counter screen (AID 1259242); further: nearly all actives have a fitted effect of over 45% in size
# How it was run: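 Concentration-response screen of compounds for toxicity in MDA-kb2 reporter cells: 16 hr at 37C with 0.5 nM R1881, endpoint live-cell protease fluorescence measured in the reporter wells.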
# [4] = target: Androgen receptor (Homo sapiens) (UniProt P10275); experiment: qHTS assay to identify small molecule antagonists of the androgen receptor (AR) signaling pathway using the MDA cell line in the presence of 0.5 nM R1881 (AID 1259243); further: nearly all actives have a fitted effect of over 50% in size
# Chain of Androgen receptor (Homo sapiens) (P10275 whole entry, looked up): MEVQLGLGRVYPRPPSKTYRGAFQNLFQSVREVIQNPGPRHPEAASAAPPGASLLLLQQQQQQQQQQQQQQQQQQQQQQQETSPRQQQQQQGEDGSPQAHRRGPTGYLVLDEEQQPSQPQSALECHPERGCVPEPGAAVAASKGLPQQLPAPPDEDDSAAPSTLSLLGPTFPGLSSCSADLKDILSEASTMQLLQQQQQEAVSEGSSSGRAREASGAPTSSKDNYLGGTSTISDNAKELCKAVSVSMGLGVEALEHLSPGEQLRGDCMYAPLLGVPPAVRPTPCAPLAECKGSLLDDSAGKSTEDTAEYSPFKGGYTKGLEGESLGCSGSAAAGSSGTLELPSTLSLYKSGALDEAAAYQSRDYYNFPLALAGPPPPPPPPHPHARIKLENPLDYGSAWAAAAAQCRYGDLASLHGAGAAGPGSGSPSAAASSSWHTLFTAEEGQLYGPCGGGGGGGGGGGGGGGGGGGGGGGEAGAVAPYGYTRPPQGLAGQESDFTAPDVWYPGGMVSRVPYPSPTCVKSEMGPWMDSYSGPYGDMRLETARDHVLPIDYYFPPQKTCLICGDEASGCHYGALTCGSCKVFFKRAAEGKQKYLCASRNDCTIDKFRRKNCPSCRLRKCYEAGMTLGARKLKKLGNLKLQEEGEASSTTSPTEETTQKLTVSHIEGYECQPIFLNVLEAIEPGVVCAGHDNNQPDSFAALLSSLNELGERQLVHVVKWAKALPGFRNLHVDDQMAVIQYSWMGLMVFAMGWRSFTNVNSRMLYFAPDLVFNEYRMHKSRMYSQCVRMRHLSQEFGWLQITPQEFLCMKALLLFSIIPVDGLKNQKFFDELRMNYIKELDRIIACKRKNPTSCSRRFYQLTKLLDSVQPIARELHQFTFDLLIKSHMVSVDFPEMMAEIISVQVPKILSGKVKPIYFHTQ
# How it was run: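 With R1881 held at 0.5 nM (final), compound effects on MMTV-luciferase expression in MDA-kb2 cells were scored by luminescence after a 16 hr, 37C incubation.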
# [5] = qHTS assay to identify small molecule HDAC inhibitors (AID 1259364);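 further: wild-type HCT-116 cells with endogenous class I/II HDAC activity; top concentration of the series differs between compounds; nearly all actives have a fitted effect of over 45% in size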
# How it was run: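 Screening used wild-type human colon HCT-116 cells incubated overnight, dosed with compounds for 2 hours, and assayed with a homogeneous luminogenic HDAC I/II reagent for 30 minutes at room temperature.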
# [6] = qHTS assay to identify small molecule HDAC inhibitors - cell viability counter screen (AID 1259365); further: series mostly up to about 92 µM; nearly all actives have a fitted effect of over 50% in size
# How it was run: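 Cytotoxicity was gauged in wild-type HCT-116 cells after a brief 2hr treatment with DMSO-dissolved compounds at 37C and 5% CO2, using CellTiter-Glo luminescence developed for 30min at room temperature.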
# [7] = qHTS assay to identify small molecule agonists of the sonic hedgehog signaling (Shh) pathway - cell viability counter screen (AID 1259366); further: nearly all actives have a fitted effect of over 50% in size; further: potency means the concentration at half of the fitted maximal effect
# How it was run: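 Stable Gli1-Luc NIH/3T3 clone, 2,000 cells/well. Compound exposure 24hr at 37C. Read-out: CellTiter-Fluor fluorescence.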
# [8] = qHTS assay to identify small molecule antagonists of the sonic hedgehog signaling (Shh) pathway - cell viability counter screen (AID 1259367); further: nearly all actives have a fitted effect of over 55% in size
# How it was run: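 CellTiter-Fluor signal in conditioned medium-stimulated 3T3 Gli1-Luc cells, 23 hr compound exposure, 37C.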
# [9] = qHTS assay to identify small molecule agonists of the sonic hedgehog signaling (Shh) pathway (AID 1259368; calls by dose curve;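 further: NIH/3T3-derived 3T3Gli1-Luc cells carrying a stable Gli1-driven firefly luciferase reporter; series mostly up to about 92 µM; nearly all actives have a fitted effect of over 15% in size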)
# How it was run: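 Hedgehog pathway agonism scored by increased firefly luciferase luminescence in 3T3Gli1-Luc cells treated 24 hr at 37 C; detection used a 30 min room-temperature reagent incubation.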
# [10] = qHTS assay to identify small molecule antagonists of the sonic hedgehog signaling (Shh) pathway (AID 1259369; calls by dose curve; further: nearly all actives have a fitted effect of over 45% in size)
# How it was run: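 NIH/3T3 stable Gli1-Luc clone, 2,000 cells/well, 4hr settle; cpd + conditioned medium 24hr; Luc reagent 30min RT; luminescence.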
# [11] = qHTS assay to identify small molecule agonists of the androgen receptor (AR) signaling pathway in the presence of an antagonist - cell viability counter screen (AID 1259379);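 further: MDA-kb2 human breast cancer cells carrying an MMTV luciferase reporter; series mostly up to about 92 µM; nearly all actives have a fitted effect of over 25% in size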
# How it was run: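 MDA-kb2 viability measured by CellTiter-Fluor fluorescence in the same wells as the luciferase signal; nilutamide 3.0uM final; 15-point compound titration; 16 hr at 37C.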
# [12] = qHTS assay to identify small molecule agonists of the estrogen receptor beta (ER-beta) signaling pathway - cell viability counter screen (AID 1259380); further: nearly all actives have a fitted effect of over 30% in size
# How it was run: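 Measured: luminescence from CellTiter-Glo after 30 min at room temperature, added to wells already read for the LiveBLAzer FRET reporter (2 hr substrate); ER-beta-UAS-bla HEK293T cells had 16 hr compound treatment at 37C, 5% CO2.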
# [13] = target: Androgen receptor (Homo sapiens) (UniProt P10275); experiment: qHTS assay to identify small molecule agonists of the androgen receptor (AR) signaling pathway in the presence of an antagonist (AID 1259381; calls by dose curve; further: nearly all actives have a fitted effect of over 15% in size)
# How it was run: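 Luminescent ONE-Glo read, 30min at room temperature, follows 16hr compound exposure (15 concentrations) of MDA-kb2 cells at 37C, 0% CO2, with nilutamide added at 3.0uM final.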
# [14] = qHTS assay to identify small molecule antagonists of the estrogen receptor beta (ER-beta) signaling pathway - cell viability counter screen (AID 1259382);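 further: HEK293T cells carrying ER-beta-UAS-bla reporter stimulated with estradiol; series mostly up to about 92 µM; nearly all actives have a fitted effect of over 55% in size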
# How it was run: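 Readout: luminescence, CellTiter-Glo, same wells as bla assay. System: ER-beta-UAS-bla GripTite HEK293T, 2% charcoal-stripped FBS. Exposure: compounds plus 1nM 17-beta-estradiol, 16 hr, 37C.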
# [15] = qHTS assay to identify small molecule agonists or antagonists of the thyroid stimulating hormone receptor (TSHR) signaling pathway - wild type cell line counter screen (AID 1259384; calls by dose curve)
# How it was run: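 Counter screen in untransfected Hek293: compounds (15-point titration, triplicate) plus phosphodiesterase inhibitor Ro20-1724 added after 18 h plating; 30 min RT. Intracellular cAMP via competitive d2/cryptate immunoassay, 1 h incubation.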
# [16] = target: Estrogen receptor (Homo sapiens) (UniProt P03372); experiment: qHTS assay to identify small molecule antagonists of the estrogen receptor alpha (ER-alpha) signaling pathway using the BG1 cell line in the presence of 0.1 nM 17-beta-estradiol (AID 1259244); further: nearly all actives have a fitted effect of over 50% in size
# Chain of Estrogen receptor (Homo sapiens) (P03372 whole entry, looked up): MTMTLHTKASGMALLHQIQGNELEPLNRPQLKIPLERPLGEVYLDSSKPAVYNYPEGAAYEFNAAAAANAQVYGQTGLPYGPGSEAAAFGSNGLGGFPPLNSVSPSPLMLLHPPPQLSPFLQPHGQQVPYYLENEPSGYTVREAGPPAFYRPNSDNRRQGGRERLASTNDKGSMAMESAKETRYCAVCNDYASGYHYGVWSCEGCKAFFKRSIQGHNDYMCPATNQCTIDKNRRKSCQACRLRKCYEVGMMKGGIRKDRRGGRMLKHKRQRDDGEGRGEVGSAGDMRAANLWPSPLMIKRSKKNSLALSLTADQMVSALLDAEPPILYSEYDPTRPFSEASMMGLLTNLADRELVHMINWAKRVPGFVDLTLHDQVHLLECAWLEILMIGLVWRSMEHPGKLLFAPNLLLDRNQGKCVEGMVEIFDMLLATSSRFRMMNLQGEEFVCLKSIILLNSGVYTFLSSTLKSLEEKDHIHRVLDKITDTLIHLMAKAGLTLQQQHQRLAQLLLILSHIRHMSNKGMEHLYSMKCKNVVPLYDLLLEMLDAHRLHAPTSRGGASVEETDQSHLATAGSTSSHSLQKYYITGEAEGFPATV
# How it was run: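 Compounds were tested against 0.1 nM (final) 17beta-estradiol in VM7Luc4E2 cells, which express full-length ER-alpha and an ERE-luciferase reporter; luminescence was recorded following 22 h exposure.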
# [17] = target: Estrogen receptor beta (Homo sapiens) (UniProt Q92731); experiment: qHTS assay to identify small molecule agonists of the estrogen receptor beta (ER-beta) signaling pathway (AID 1259377; active means well fitted activation curve with a large enough effect in the signal ratio in the repeat runs, not every such curve was filed as active; the % refers to the signal ratio)
# Chain of Estrogen receptor beta (Homo sapiens) (Q92731 whole entry, looked up): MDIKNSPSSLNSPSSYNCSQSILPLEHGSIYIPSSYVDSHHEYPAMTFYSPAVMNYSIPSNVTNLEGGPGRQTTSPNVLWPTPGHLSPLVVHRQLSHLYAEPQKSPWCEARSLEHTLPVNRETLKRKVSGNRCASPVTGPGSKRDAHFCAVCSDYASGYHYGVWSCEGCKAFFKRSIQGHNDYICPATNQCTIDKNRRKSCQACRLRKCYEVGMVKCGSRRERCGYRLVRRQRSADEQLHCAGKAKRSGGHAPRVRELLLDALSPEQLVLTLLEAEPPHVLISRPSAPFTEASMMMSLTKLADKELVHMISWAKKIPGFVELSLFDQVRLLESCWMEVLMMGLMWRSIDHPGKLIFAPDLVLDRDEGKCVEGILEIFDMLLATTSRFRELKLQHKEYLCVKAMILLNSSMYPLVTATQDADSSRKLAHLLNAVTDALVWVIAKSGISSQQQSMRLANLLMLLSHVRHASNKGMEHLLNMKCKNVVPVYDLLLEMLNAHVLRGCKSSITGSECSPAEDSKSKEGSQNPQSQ
# How it was run: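 Measured by fluorescence intensity from a B/G FRET beta-lactamase substrate (2 h, room temperature) in ER-beta-UAS-bla HEK293T cells treated with DMSO-dissolved compounds for 16 hr at 37C and 5% CO2.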
# [18] = target: Estrogen receptor beta (Homo sapiens) (UniProt Q92731); experiment: qHTS assay to identify small molecule antagonists of the estrogen receptor beta (ER-beta) signaling pathway (AID 1259378; active means well fitted inhibition curve with a large enough effect in the signal ratio in the repeat runs, not every such curve was filed as active; the % refers to the signal ratio)
# How it was run: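 Antagonist mode: compounds added to beta-lactamase reporter HEK293T ER-beta-UAS cells stimulated with E2 (1nM final), 16 hr at 37C. LiveBLAzer B/G FRET substrate, 2 hours room temperature, fluorescence read-out.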
# [19] = target: Estrogen receptor (Homo sapiens) (UniProt P03372); experiment: qHTS assay to identify small molecule agonists of the estrogen receptor alpha (ER-alpha) signaling pathway in the presence of an antagonist (AID 1259383; calls by dose curve; further: top concentration of the series differs between compounds; nearly all actives have a fitted effect of over 15% in size)
# How it was run: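 Quantitative HTS confirmation: compounds titrated at 15 concentrations onto estrogen-deprived VM7Luc4E2 cells carrying a four-ERE luciferase construct, with ICI-182,780 present at 10.0nM final. Signal is luminescence after 22hr exposure.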
# [20] = qHTS assay to identify small molecule phospholipidosis (PLD) inducers (AID 1259344; active means well fitted curve in the direction sought with a large enough effect; an effect the other way counts as inactive or inconclusive)
# How it was run: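 Accumulated phospholipid, stained red by LipidTOX during 24 h compound treatment of HepG2 cells at 37 C, is quantified from images as pit number and intensity, normalised per cell using Hoechst-stained nuclei.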
Structure (SMILES),Potency [1],Potency [2],Potency [3],Potency [4],Potency [5],outcome [6],Potency [7],Potency [8],Potency [9],Potency [10],Potency [11],Potency [12],Potency [13],Potency [14],outcome [15],Potency [16],Potency [17],Potency [18],Potency [19],Potency [20]
Cc1cc(SC2=C(O)C[C@@](CCc3ccc(N)cc3)(C(C)C)OC2=O)c(C(C)(C)C)cc1CO,inactive,inactive,inactive,inactive,inactive,inactive,inactive,inactive,inactive,inactive,inactive,inactive,inactive,inactive,inactive,–,–,–,–,–
O=Cc1ccc(Cl)c([N+](=O)[O-])c1,inactive,inactive,inactive,–,inactive,inactive,27.3 µM (active),inactive,inactive,inactive,inactive,inactive,–,inactive,inactive,inactive,inactive,inactive,inactive,–
NCCOCCOCCN,inactive,inactive,inactive,inactive,inactive,inactive,inactive,inactive,inactive,inactive,inactive,–,inactive,–,inactive,–,inactive,inactive,–,–
COc1ccc(C(=O)c2ccc(C)cc2)c(O)c1,inactive,inactive,inactive,–,–,inactive,inactive,inactive,–,inactive,inactive,inactive,–,inactive,inactive,inactive,–,–,inactive,inactive
C/C(=C(\CCO)SS/C(CCO)=C(\C)N(C=O)Cc1cnc(C)nc1N)N(C=O)Cc1cnc(C)nc1N,inactive,inactive,inactive,–,inactive,inactive,inactive,inactive,inactive,inactive,–,inactive,–,inactive,inactive,inactive,inactive,inactive,inactive,inactive
N#C[C@@H]1CC(F)(F)CN1C(=O)CNC1CC2CCC(C1)N2c1ncccn1 (stereo partly specified),inactive,inactive,inactive,inactive,inactive,inactive,–,inactive,inactive,inactive,–,inactive,inactive,inactive,–,inactive,inactive,inactive,–,–
CC(C(=O)O)c1ccc2c(c1)Cc1cccnc1O2 (stereo unspecified),inactive,inactive,inactive,inactive,inactive,inactive,inactive,inactive,inactive,inactive,inactive,inactive,inactive,inactive,inactive,–,inactive,inactive,–,inactive
O=C(OCCOCCOCCOC(=O)c1ccccc1)c1ccccc1,inactive,inactive,inactive,–,inactive,–,inactive,inactive,inactive,inactive,–,inactive,–,inactive,inactive,inactive,inactive,inactive,inactive,–
